# Screening results (PubChem BioAssay)
# This is a sample that favours compounds with a hit; in the whole collection about 1.6% have one here.
# KCNQ2 inh: rat KCNQ2 potassium channel inhibitors, primary screen, cell-based, CHO-K1, FluxOR thallium flux, B-score. 20 min; stronger effect = lower value. B-score at 10 µM. 310,000 tested, 1.1% active;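 active means fluorescence ratio B-score at most minus 3 library SDs, with starting brightness B-score within 2 library SDs, cut at about -5.5 in these data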
# KCNQ2 pot: potentiators of rat KCNQ2 potassium channel; AID 2239, 2010; CHO-K1 KCNQ2, FluxOR thallium flux fluorescence; stronger effect = higher value; Potassium voltage-gated channel subfamily KQT member 2 (Rattus norvegicus), O88943; B-score at 10 µM; 310,000 tested, 0.54% active;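 active means fluorescence ratio B-score at least 3 SD of library B-scores, with initial fluorescence B-score within 3 of them, cut at about 5.3 in these data; same plate scores as AID 2156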;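 further: B-score of peak minus minimum over baseline fluorescence ratio after K+ and Tl+ stimulus; positive B-score means potentiation of KCNQ2 with more thallium influx and brighter signal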
# Active calls of the source: *; i = inactive; / = no result shown.
SMILES,KCNQ2 inh,KCNQ2 pot
Cc1ccc(NC(=O)CSCC(=O)Nc2cccc3ncccc23)cc1,i,/
CCCN(CCC)CC(O)Cn1cc(/C=C/C(=O)c2ccccc2)c2ccccc21 (configuration not stated),-6.3*,-6.3
CCN(CC(=O)Nc1ccccc1C(F)(F)F)C(=O)c1oc2ccc(OC)cc2c1C,-6*,-6
CCC(C)C(NS(=O)(=O)c1ccc(C)cc1)C(=O)NCCCN1CCOCC1 (configuration not stated),-5.6*,-5.6
COc1ccc(CCNC(=O)c2cc(C(=O)c3cc(Cl)ccc3O)cn(CCc3ccc(OC)cc3)c2=O)cc1,i,/
CCOC(=O)N(NC(=O)C(O)(c1ccccc1)c1ccccc1)c1ccccc1,-6.1*,-6.1
CCC(Oc1ccccc1)C(=O)Nc1ccccc1N1CCCCC1 (configuration not stated),i,/
CC(=O)NC1(C(F)(F)F)N=C(c2ccccc2)NC1=O (configuration not stated),i,/
CCCn1c(SCC(=O)Nc2ccccc2-c2ccccc2)nnc1-c1ccoc1C,-5.8*,-5.8
CC(C)(C)n1ncc2c(=O)n(CC(=O)N3CCCC3)cnc21,i,/
CC(C)CC(COCc1cccc(C(F)(F)F)c1)N1CCN(C(=O)c2cccc(C(F)(F)F)c2)CCC1=O (configuration not stated),i,/
CC(=O)Nc1ccc(NC(=O)C(C)c2cccc(C(=O)c3ccccc3)c2)cc1 (configuration not stated),i,0.37
CC1=NN(C(=O)c2ccc(Br)cc2)C(O)(C(F)(F)OC(F)(F)F)C1 (configuration not stated),i,5.7*
COc1cccc2c1cc1c(=O)n(CC(=O)N3CCCCCC3)nc(C)n12,-5.7*,-5.7
O=C(CCc1ccccc1)N/N=C/c1cccc([N+](=O)[O-])c1,i,2.2
CCCc1nn(C)c2c(=O)[nH]c(-c3cc(S(=O)(=O)N4CCN(C)CC4)ccc3OCC)nc12,i,0.27
CCn1c(=O)c2cc(C(=O)N(C)c3cc(C)ccc3OC)sc2c2ccccc21,-6.4*,-6.4
COc1cc(C(=O)OC2CC3CCC2(C)C3(C)C)ccc1OC(C)=O (configuration not stated),-5.7*,-5.7
COc1cc(/C=C(\C#N)C(=O)NCC2CCCO2)cc(OC)c1OC (configuration not stated),i,0.49
C/C=C\C=C/C(=O)Nc1cccc(C2=NOC3(C2)C[C@@H](C(N)=O)N(C(=O)c2ccc(Cl)cc2)C3)c1 (some centres not stated),i,0.96
c1ccc(C2=Nn3c(nnc3-c3ccncc3)SC2)cc1,i,/
C=CCc1ccc(OCCCNC2CCCC2)c(OC)c1,i,/
COc1cc(OC)c(OC)cc1CN1CCN(C(=O)CC(C)C)CC1,i,0.82
C/C(=C\c1cccc(Cl)c1Cl)C(=O)c1c(C)cc(C)[nH]c1=O,i,/
CCN1CCSc2ccc(C(=O)NCc3cc(Br)ccc3OC)cc21,i,/
SMILES,KCNQ2 inh,KCNQ2 pot
Cc1ccc(C(=O)CSc2nnc(COc3ccc(C#N)cc3)n2-c2ccccc2)cc1,i,0.91
Cc1cc(C)c(-c2cc(NC(=O)CSc3n[nH]c(N)n3)n(-c3ccccc3)n2)cc1C,-6.9*,-6.9
COc1ccccc1CNC(=O)[C@H](Cc1c[nH]c2ccccc12)NC(=O)[C@@H]1Cc2ccccc2CN1,-6.8*,-6.8
CCCN(CCC)CC(O)Cn1cc(/C=C/C(=O)c2cccs2)c2ccccc21 (configuration not stated),i,/
CCOC(=O)N1CCN(CC(O)c2c[nH]c3ccccc23)CC1 (configuration not stated),i,/
N#C/C(=C\c1cc(Cl)ccc1O)C(=O)NC1CCCCC1,i,/
O=C(NCC(c1ccco1)N1CCc2ccccc21)C(=O)Nc1ccccc1F (configuration not stated),i,/
CCc1c(C)nc(SCC(=O)N2C(C)CCCC2C)[nH]c1=O (configuration not stated),i,0.11
O=C(/C=C/c1ccc(-c2ccccc2[N+](=O)[O-])o1)c1ccc(Br)cc1,-7.2*,-7.2
COC(=O)Cc1cc(=O)n2[nH]c(C)nc2n1,i,0.51
CCN(Cc1ccc(OC)c(COC)c1)CC1CCCN(CCc2cccc(F)c2)C1 (configuration not stated),i,/
CCOc1ccccc1C(=O)Nn1c(C2CCC2)nc2ccccc2c1=O,-6.8*,-6.8
O=C(CSc1nc(-c2ccco2)cc(C(F)(F)F)n1)N1CCN(c2ccc(Cl)cc2)CC1,i,3
Cc1ccc(F)cc1NCC(=O)Nc1ccc(Cl)cc1F,i,/
N#Cc1cccnc1Nc1ccc(Cl)cc1,i,0.02
CC(=O)Nc1ccc(S(=O)(=O)N2CCN=C2C)cc1,i,0.46
CC(C)(C)C(=O)Cn1c[n+](N)cn1,i,/
Cc1ccc(CSc2nc3ccsc3c(=O)n2Cc2ccccn2)cc1,-6.2*,-6.2
COc1ccc(/C=N/n2c(-c3ccccc3)n[nH]c2=S)cc1,i,/
CCCOC(=O)c1c(NC(=O)/C=C/c2cnn(C)c2C)sc(C(=O)OC)c1C,i,0.46
